Values joined by “and” are separate entries in the source; they are usually repeats but may differ in a detail not shown here. Equal entries are not always repeated. Active and inactive are the calls of the source.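 How the source made its calls, unless noted: active means compound whose remaining NAD level is above about 45 nM (limit read from the data); inactive means the rest.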

Experiment [1] in a line: stimulators of nuclear beta-catenin in C2C12, primary screen, imaging, WNT3A-conditioned medium, mouse C2C12, NPC library (AID 1117326; in the data active means nuclear beta-catenin stimulation mostly above about 4.2%, no sharp cut-off; inactive means mostly below about 10%). The note with it: stronger effect = higher value.
The nature of experiment [2]: stimulators of insulin release from INS-1E, primary screen, cell-based, 5 mM glucose, NPC library (AID 1117329;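 active means compound raises insulin release from rat beta cells at 5 mM glucose, no numeric limit stated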). The note with it: rat INS-1E insulin secretion, at 10 µM, stronger effect = higher value.
Experiment [3] is described as follows: growth inhibition of GSK3B-pretreated HCT116 cells – cell-based, CellTiter-Glo, 0.2 to 20 µM (AID 1117336;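 active means compounds lowering colon cancer cell viability after pretreatment blocking the GSK3B kinase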). The note with it: HCT116 viability after GSK3B inhibitor, at 20 µM, stronger effect = higher value.
Experiment [4] can be described thus: inhibition of endothelial tube formation, primary screen, imaging, VEGF stimulated, CD31 staining, tube area, NPC library (AID 1117340;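 active means compound that reduces growth-factor-driven endothelial tube area in a mixed cell culture, no cutoff stated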). The following applies: VEGF-stimulated ADSC/ECFC co-culture, at 10 µM, stronger effect = higher value.
The nature of experiment [5]: glucagon-like peptide 1 release enhancers, primary assay, NCI-H716 cell line, NPC library (AID 1117341;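 active means compound raises GLP1 secretion from the human gut endocrine cells, with no numeric limit stated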). The note with it: NCI-H716 cells, at 10 µM, stronger effect = higher value.
Experiment [6] is described as follows: HCT116 colon cancer cell growth inhibition, primary screen, CellTiter-Glo luminescence, NPC library (AID 1117342;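 active means compounds that lower survival of HCT116 colon cancer cells in the luminescence readout, no numeric limit stated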). The following applies: at 20 µM (top of the series).
Experiment [7] is described as follows: CellTiter-Glo luminescent readout of SW480 viability loss, NPC library primary (AID 1117343;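 active means compounds that lower viability of the colon cancer cells in the luminescence readout, with no numeric limit stated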). The following applies: CellTiter-Glo luminescence; at 20 µM (top of the series) unless noted.
Experiment [8] is described as follows: decreased DLD-1 cellular survival, CellTiter-Glo luminescent readout, NPC compound collection, primary HTS (AID 1117346;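 active means compounds that lower survival of DLD-1 colon cancer cells in the luminescence readout, no cutoff given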). The note with it: DLD-1 viability, CellTiter-Glo luminescence; at 20 µM (top of the series).
The nature of experiment [9]: differential killing of epithelial or mesenchymal cells, primary screen, imaging, PC-3E GFP, TEM4-18 mCherry, co-culture (AID 1345086;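 active means compounds killing one labelled cell type while sparing the other, by normalised counts and ratio limits, not self-fluorescent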;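 on all read-outs here: cells exposed to compound for 72 h before imaging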;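 on red/green cell ratio (normalised): normalised mesenchymal count divided by normalised epithelial count so high means epithelial killing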). The following applies: imaging cell counts, at 1 µM; for red/green cell ratio (normalised): actives lie on both sides, counts scaled to control wells, 1 = unselective.
Experiment [10] is described as follows: sensitizers of A549 cells to miR-34 induction, primary screen, imaging, A549 dox-inducible miR-34, nuclei and caspase counts (AID 1347080;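 active means compounds whose cell count with miR-34 switched on is under 0.7 times the count with it off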). The note with it: A549 miR-34 inducible, Hoechst nuclei count, 48 h.
Experiment [11] deals with NAD(+) hydrolase SARM1 (Homo sapiens) (UniProt Q6SZW1). Nature of the experiment: SARM1 TIR NADase inhibitors, cell lysate, NAD-Glo luminescence (AID 1508614).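 Further: higher remaining NAD means stronger inhibition of SARM1 NADase.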 The note with it: SAM-TIR HEK293T lysate NADase, at 1 µM, stronger effect = higher value.
NAD(+) hydrolase SARM1 (Homo sapiens), sequence (Q6SZW1 whole entry, looked up): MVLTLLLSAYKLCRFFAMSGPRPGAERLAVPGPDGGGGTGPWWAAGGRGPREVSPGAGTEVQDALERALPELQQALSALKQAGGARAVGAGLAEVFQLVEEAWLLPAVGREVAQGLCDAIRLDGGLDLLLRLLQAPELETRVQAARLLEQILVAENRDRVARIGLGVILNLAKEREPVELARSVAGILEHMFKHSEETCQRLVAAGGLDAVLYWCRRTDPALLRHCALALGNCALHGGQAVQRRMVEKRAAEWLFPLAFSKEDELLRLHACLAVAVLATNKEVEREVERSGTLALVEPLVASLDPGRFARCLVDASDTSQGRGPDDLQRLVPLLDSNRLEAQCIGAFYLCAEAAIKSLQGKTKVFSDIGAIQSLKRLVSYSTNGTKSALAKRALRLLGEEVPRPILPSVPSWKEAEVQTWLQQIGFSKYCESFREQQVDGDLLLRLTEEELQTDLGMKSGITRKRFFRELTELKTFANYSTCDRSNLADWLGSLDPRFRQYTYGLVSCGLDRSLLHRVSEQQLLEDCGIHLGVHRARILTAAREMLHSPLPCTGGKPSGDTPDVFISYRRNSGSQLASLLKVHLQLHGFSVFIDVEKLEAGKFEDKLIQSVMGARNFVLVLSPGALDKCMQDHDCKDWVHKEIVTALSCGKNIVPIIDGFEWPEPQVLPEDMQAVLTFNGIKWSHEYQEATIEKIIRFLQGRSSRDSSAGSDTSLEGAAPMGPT
A short description of experiment [12]: hESC survival regulators, cell-based (AID 493140; call rule not given here;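 further: cells exposed to compounds for four days before counting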). The following applies: human embryonic stem cell survival screen; stronger effect = higher value.
Experiment [13] in a line: liver-stage malaria parasite growth inhibition, primary screen, cell-based, HepG2, luciferase luminescence, HepG2 viability (AID 624349; in the data active means parasite load remaining mostly below about 12%, no sharp cut-off; inactive means mostly above about 10%;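 further: 100% = mean of DMSO negative control wells on the same plate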). The following applies: P. berghei liver stage in HepG2, luciferase luminescence, concentration not given here; parasite load remaining: stronger effect = lower value; viability: measured here: HepG2 viability without parasites.
Experiment [14] can be described thus: survival rescue of mitochondrial mutant cells in low glucose, primary screen, MELAS cybrids, Rieske KO mouse fibroblasts, CellTiter-Glo (AID 1508586;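 active means mean z-score across replicates of 1.96 or higher in either the MELAS or the Rieske mutant cell line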;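 further: z relative to plate mean and SD of compound and empty wells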).
Where [15] appears, read: measured here: epithelial PC-3E GFP cell survival.
Setting [16] is: measured here: mesenchymal TEM4-18 mCherry cell survival.
Where [17] appears, read: stronger effect = lower value, cell number ratio, induced over uninduced.
The mark [18] stands for this setting: measured here: relative caspase fold change +Dox/-Dox.
Setting [19] is: measured here: total cells with miR-34 induction, stronger effect = lower value.
[20] abbreviates: measured here: total cells without miR-34 induction.

With `NC(=O)NS(=O)(=O)c1ccc(N)cc1`, the nuclear beta-catenin stimulation in [1] (at 10 µM) is -1.6% (inactive); in experiment [1] (stimulation, at 2 µM) it was 0.3%. Moreover, the insulin secretion stimulation in experiment [2] was 5.8% (inactive). Moreover, in experiment [3], the viability decrease was -1.6% (inactive). The tube area decrease in experiment [4] was -10.6% (inactive). For the same compound, the GLP1 secretion stimulation in experiment [5] is -4.5% (inactive). In addition, the inhibition of viability in experiment [6] was 6.1% (inactive). The viability decrease (inhibition) in experiment [7] was 75.8% (active); in experiment [8], -12.6% (inactive). Further, the red/green cell ratio (normalised) in [9] is 0.74 (inactive). In addition, the figures for the normalised cell number in [9] (setting [15]) and in experiment [9] (setting [16]) were 1.37 and 1.02, respectively. Moreover, the fold change in [10] (setting [17]) was 0.96 (inactive); in experiment [10] (setting [18]), 0.945. Moreover, the values for the cell count in experiment [10] (setting [19]) and in [10] (setting [20]) were 8990 and 9360, respectively. In [11], the remaining NAD is 10 nM (inactive).

As for `CC(=O)N[C@@H](CCC(N)=O)C(=O)O`, the nuclear beta-catenin stimulation was -2.5% (inactive) in experiment [1] (at 10 µM) and 0.1% in [1] (stimulation, at 2 µM). In addition, in experiment [2], the insulin secretion stimulation was 2.8% (inactive). For the same compound, in [3], the viability decrease was -2.5% (inactive). Moreover, the tube area decrease in experiment [4] is 12.1% (inactive). In addition, the GLP1 secretion stimulation in experiment [5] was -3.6% (inactive). In experiment [6], the inhibition of viability was 0.7% (inactive). In addition, the viability decrease (inhibition) is 9.6% (inactive) in experiment [7] and -3.7% (inactive) in experiment [8]. Also, the red/green cell ratio (normalised) in [9] is 0.96 (inactive). The values for the normalised cell number in [9] (setting [15]) and in experiment [9] (setting [16]) were 0.97 and 0.93, respectively. Further, the results for the fold change in experiment [10] (setting [17]) and in experiment [10] (setting [18]) were 0.922 (inactive) and 0.675, respectively. In addition, the cell count in [10] (setting [19]) amounted to 8950; in experiment [10] (setting [20]), 9710. Moreover, the remaining NAD in experiment [11] was 10 nM (inactive).

With `CCCCC(CC)COc1ccc(-c2nc(-c3ccc(OC)cc3)nc(-c3ccc(OCC(CC)CCCC)cc3O)n2)c(O)c1` (stereo not drawn), the nuclear beta-catenin stimulation in experiment [1] (at 10 µM) is -1% (inactive); in [1] (stimulation, at 2 µM) it was 2%. The insulin secretion stimulation in experiment [2] is 0.7% (inactive). In addition, the viability decrease in experiment [3] is 4.7% (inactive). The tube area decrease in experiment [4] is 2.9% (inactive). In addition, the GLP1 secretion stimulation in experiment [5] was -2.3% (inactive). In experiment [6], the inhibition of viability is -5.3% (inactive). Also, the viability decrease (inhibition) in experiment [7] was -1.3% (active); in experiment [8], -8.3% (inactive). Moreover, the red/green cell ratio (normalised) in experiment [9] was 0.89 (inactive). Moreover, the figures for the normalised cell number in experiment [9] (setting [15]) and in experiment [9] (setting [16]) were 1.25 and 1.12, respectively. Also, the fold change is 0.959 (inactive) in [10] (setting [17]) and 0.849 in experiment [10] (setting [18]). The values for the cell count in experiment [10] (setting [19]) and in experiment [10] (setting [20]) were 9430 and 9840, respectively. Also, the remaining NAD in experiment [11] was 10 nM (inactive).

With `NCCc1ccn[nH]1`, the survival in experiment [12] was 17.5 (inactive). In addition, the parasite load remaining in [13] was 35.3% (inactive) and 97.6% (inactive). For the same compound, the viability in experiment [13] was 49.8% and 93.1%. For the same compound, the nuclear beta-catenin stimulation in [1] (at 10 µM) is 1% (inactive); in [1] (stimulation, at 2 µM), 0.9%. Further, the insulin secretion stimulation in experiment [2] is -1.5% (inactive). Besides, in experiment [3], the viability decrease was -5% (inactive). Further, in experiment [4], the tube area decrease was -21.4% (inactive). Further, in experiment [5], the GLP1 secretion stimulation is 1.1% (inactive). Besides, in experiment [6], the inhibition of viability is -8.9% (inactive). Also, the viability decrease (inhibition) in [7] was 12.5% (inactive); in [8], -9.4% (inactive). In experiment [9], the red/green cell ratio (normalised) was 0.76 (inactive). In addition, the normalised cell number came out at 1.25 in [9] (setting [15]) and 0.95 in [9] (setting [16]). Further, the fold change was 0.91 (inactive) in experiment [10] (setting [17]) and 1.36 in experiment [10] (setting [18]). In addition, the cell count worked out at 9040 in [10] (setting [19]) and 9920 in [10] (setting [20]). Moreover, the z-score in experiment [14] (MELAS cybrid survival, CellTiter-Glo 48 h, stronger effect = higher value) was 0.417 (inactive); in [14] (Rieske KO mouse fibroblast survival, CellTiter-Glo 72 h), 0.115. For the same compound, in experiment [11], the remaining NAD was 10 nM (inactive).
